Marburg entry inh: qHTS for inhibitors of binding or entry into cells for Marburg Virus; Marburg virus pseudotyped entry inhibition, cell reporter; Potency, µM (series often up to 37.8 µM), inactives show at the highest dose activity change, negative = inhibition, most hits filed as inhibitors; 300,000 tested, 1.8% active; calls by dose curve; tested in HEK293 cells; further: potency means the concentration at half of the fitted maximal effect; on the % scale 0 is the no-effect control and ±100 the full control effect
Shiga inhibitor: A qHTS for Small Molecule Inhibitors of Shiga Toxin. 290,000 tested, 9.2% active. inhibition, % at 38.7 µM. Vero cells, Shiga toxin protein synthesis inhibition reporter; in the data active means inhibition mostly above about 28%, no sharp cut-off; inactive means mostly below about 43%; further: 0% is about no effect
LASV entry inh: qHTS for Inhibitors of binding or entry into cells for Lassa Virus | Lassa virus pseudotype entry inhibition, cell reporter | Potency, µM (top dose mostly 37.9 µM), for inactives: at the top dose activity change, negative = inhibition, usual class: inhibitors | 300,000 tested, 1.2% active; calls by dose curve; tested in HEK293 cells; further: potency means the concentration at half of the fitted maximal effect; on the % scale 0 is the no-effect control and ±100 the full control effect; nearly all actives have a fitted effect of over 50% in size
Vaccinia Venus: qHTS for Stage-Specific Inhibitors of Vaccinia Orthopoxvirus: Venus Reporter Primary qHTS | Vaccinia virus Venus reporter expression, fluorescence | Potency, µM (top dose mostly 36.5 µM), without a hit: at the highest dose activity change, negative = inhibition, most hits filed as inhibitors | 330,000 tested, 0.46% active | AID 720580, 2013; calls by dose curve; tested in A549 cells; further: potency means the concentration at half of the fitted maximal effect; on the % scale 0 is the no-effect control and ±100 the full control effect; nearly all actives have a fitted effect of over 30% in size
Vaccinia mCherry: qHTS for Stage-Specific Inhibitors of Vaccinia Orthopoxvirus: mCherry Reporter Primary qHTS. Vaccinia virus mCherry reporter infection, fluorescence. Potency, µM (highest dose often 36.5 µM), for inactives: top-dose activity change, negative = inhibition, usual class: inhibitors. 310,000 tested, 0.63% active. AID 720579, 2013; calls by dose curve; tested in A549 cells; further: potency means the concentration at half of the fitted maximal effect; on the % scale 0 is the no-effect control and ±100 the full control effect; nearly all actives have a fitted effect of over 35% in size
CHX counter: Cycloheximide Counterscreen for Small Molecule Inhibitors of Shiga Toxin; cell reporter, cycloheximide protein synthesis inhibition counterscreen; AID 2314, 2010; 300,000 tested, 12% active; max response, %; in the data active means max response mostly above about 13%, no sharp cut-off; inactive means mostly below about 14%; further: read at 38.3 µM for the half of the compounds with a filed dose; 0% is about no effect
Active calls of the source: *; i = inactive; u = inconclusive; x = no result given; + = active, no number; [ ] = remark or other dose. This excerpt belongs to a sample that is enriched for hits.

SMILES	Marburg entry inh	Shiga inhibitor	LASV entry inh	Vaccinia Venus	Vaccinia mCherry	CHX counter
COc1cccc2sc(/N=C/N(C)C)nc12	u	50.4*	12.9%[46.1 µM]	-9.9%	i	10.4*
Nc1ccc(/C=C/c2nccc3ccccc23)cc1	x	x	x	8.9%	-26.1%	x
O=C(c1ccc(F)cc1)c1cc2ccccc2o1	14.5%	41.5*	u	x	x	25.8*
Cc1cccc(NC(=S)N(CCCN2CCCC2)Cc2cccn2Cc2ccc(Cl)cc2)c1	7.08µM*	-3.1	u	-24.0%	u	-2.9
COc1cc2nc(NCc3ccccc3Cl)n3nc(-c4cccnc4)nc3c2cc1OC	-3.5%[46.1 µM]	x	x	-10.5%	-4.4%	x
Cc1ccc2nc(-c3ccc(C)c(NC(=O)CSc4ccc(Cl)cc4)c3)oc2c1	u	x	-1.5%[46.1 µM]	-14.4%	-9.4%	x
O=C(Oc1ccc2c(c1)OCC2=O)c1ccccc1	3.0%	+	24.4%	-14.6%	-14.7%	44.5*
Cc1ccc(C(=O)OCC(=O)NC2CCCCC2)o1	8.4%	31.0	15.7%	1.5%	-5.7%	15.0*
Cn1nccc1C(=O)Oc1cccc(/C=N/NC(=O)c2ccccc2O)c1	x	32.6*	x	-17.9%	-10.9%	18.1
Cc1ccccc1CSCCNC(=O)COc1ccc(Cl)cc1	-0.4%	11.8	-24.3%	-1.4%	-1.3%	1.0
Cc1cccc(/C=N/NC(=O)c2cccc([N+](=O)[O-])c2)n1	6.0%[46.1 µM]	2.6	22.4%[46.1 µM]	-16.4%	-3.9%	-2.2
COc1ccc(C(=O)COC(=O)CCCn2c(=O)oc3ccccc32)cc1	0.3%	-10.7	7.2%	x	x	1.1
Cn1ncc(Br)c1C(=O)N/N=C/c1cccc(OC2CSC2)c1	-4.2%	26.5*	15.6%	-10.4%	-15.9%	4.0
CCc1cc(CNC(=O)c2ccc3nc(Cc4ccc(OC)c(OC)c4)oc3c2)on1	x	21.7	x	x	x	33.3
CCOc1ccc(CNCCN2CCCC2)cc1	u	-8.8	u	-9.8%	i	-2.0
Cc1cc2cc3c(cc2nc1SCC(=O)N1CCCC1)OCCO3	u	-3.3	-7.0%	-12.0%	i	-3.5
C/C(=N/NC(=O)c1cccs1)c1cccs1	u	75.8*	-3.0%[46.1 µM]	-1.9%	i	42.7*
Cc1ccc(NC(=O)c2c(C)oc3ccc(O)c(CN4CCCC4)c23)c(C)c1	-11.8%[46.1 µM]	x	25.0%[46.1 µM]	-0.3%	-10.8%	x
CCCCOc1ccc(CC(=O)NOC)cc1	x	x	x	6.4%	22.8%	x
O=C(NCc1ccccc1)c1ccc(Oc2ccc(C(=O)NCc3ccccc3)cc2)cc1	-22.4%	-2.2	-13.7%	-16.6%	x	-2.7
COc1ccc(Nc2cc(C)nc3ccccc23)cc1	u	-10.6	-1.3%	x	x	-1.5
COc1ccc(/C=N/N=C2/NC(=O)C(CC(=O)O)S2)cc1OCc1ccccc1Cl (configuration not stated)	-26.0%	-10.5	-12.7%	-2.5%	-11.3%	-1.5
CC(C)(C)c1ccc(S(=O)(=O)N2CCN(c3nc(-c4cccs4)nc4ccccc34)CC2)cc1	x	x	x	-6.8%	-10.9%	x
Cc1ccccc1SCCNC(=O)CCc1ccccc1	x	28.4*	x	x	x	26.3
Cc1cc(C(=O)N/N=C/c2ccccc2)c(C)o1	u	68.1*	-6.2%[46.1 µM]	-16.5%	i	58.3*
SMILES	Marburg entry inh	Shiga inhibitor	LASV entry inh	Vaccinia Venus	Vaccinia mCherry	CHX counter
COc1cc(OC)cc(-c2ncc3ccccn23)c1	-14.8%	16.6	-21.9%	-25.4%	i[1.46 µM]	11.0
C[C@H](CO)N1C[C@H](C)[C@@H](CN(C)S(=O)(=O)c2cccc(C#N)c2)OCc2cnnn2CCCC1=O	x	x	x	-10.3%	i	x
Nc1ccccc1SC1CC(=O)N(c2ccc3c(c2)OCCO3)C1=O (configuration not stated)	u	69.0*	15.4%	-26.2%	-13.2%	38.5*
O=C(/C=C/c1cccs1)NC(=S)Nc1ccc(S(=O)(=O)Nc2ccccc2C(F)(F)F)cc1	-2.8%	8.6	x	x	x	-1.5
COc1cc(=O)n2c(c1C(=O)N(C)Cc1nccs1)CCN(Cc1ccc(F)c(F)c1)CC2	x	x	x	-10.3%	i	x
Clc1cc(Cl)c2nc(N3CCOCC3)sc2c1	19.8%	51.2*	20.6%	x	x	31.0*
C/C(=N\NC(=O)c1nonc1N)c1cccs1	u	+	10.5%	-6.4%	i	23.1*
COC(=O)c1ccc(NC(=O)CCn2cnnn2)c(C)c1	3.0%[46.1 µM]	x	-2.1%[46.1 µM]	5.9%	9.9%	x
CC(C)c1ccc(OCc2nnc(SCC(=O)N3CCCCC3)o2)cc1	u	26.5	u	2.8%	-5.5%	31.8*
Cc1cc(C(=O)N/N=C2\CCCC(C)C2)n[nH]1 (configuration not stated)	14.2%	46.8	-0.5%	-8.6%	u	55.3*
COc1ccc(-c2cnc(C(O)c3ccc(-c4ccccc4)cc3)[nH]2)cc1 (configuration not stated)	x	x	x	-9.9%	-0.3%	x
COc1cccc(C(=O)N/N=C(/CCC(=O)O)c2ccccc2)c1	u	+	-11.9%	-24.6%	-7.9%	52.4*
C/C(=N\NC(=O)c1ccn(C)n1)c1ccc(NC(=O)C2CCC2)cc1	x	55.7*	x	x	x	27.3*
CN(C)c1ccc(/C=C/c2ccccn2)cc1	x	x	x	139.3%	u	x
O=C(Nc1cccc(F)c1)Nc1ccnn1C1CCN(C(=O)CCN2CCCO2)CC1	3.2%	-20.1	-4.6%	-12.5%	-16.2%	-1.7
CN(C(=O)c1ccc(NC(=O)Cc2ccc(NC(=O)C3CCCN(C(=O)CCc4ccccc4)C3)cc2)cc1)C1CCCC1 (configuration not stated)	x	x	x	u	10µM*	x
COc1cc([N+](=O)[O-])ccc1NC(=S)NC(=O)CC(C)(C)C	28.2%	6.3	-0.8%	x	x	-2.8
O=C(NCC(c1cccs1)N1CCOCC1)c1cn(-c2ccccc2)nc1-c1ccccc1 (configuration not stated)	12.6µM*	x	-0.3%	-12.9%	-23.5%	x
COc1ccc(C(CCNCc2ccccc2)c2ccc(F)cc2)cc1 (configuration not stated)	u	-14.0	u	u	u	-3.9
CC(=O)c1ccc(NC(=O)CSc2nccn2Cc2ccco2)cc1	x	x	u	-13.0%	0.0%	x
CCCS(=O)(=O)Nc1ccc(Nc2c3ccccc3nc3ccccc23)c(OC)c1	u	x	0.708µM*	u	u	x
CSc1nnc(N2C(=O)C(O)=C(C(=O)c3ccco3)C2c2ccccc2)s1 (configuration not stated)	x	-1.7	x	x	x	10.3

Bioassay records: PubChem BioAssay, National Center for Advancing Translational Sciences (NCATS)
